Test results published in PubChem BioAssay.
Activity calls are given as the source filed them.

Columns and labels:
[1] = test system: PRMT1 (protein arginine N-methyltransferase 1); test: PRMT1 binders on small-molecule microarrays, primary screen, biochemical, small-molecule microarray, 635 nm fluorescence (AID 1088); conditions: small-molecule microarray binding, higher = more signal;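 further: binding of Prmt1 protein to compounds spotted on small-molecule microarray slides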
[2] = yeast growth modulation, basal conditions, primary screen, YJM789 clinical isolate, OD600, 24 h (AID 1089);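 further: growth of clinical yeast isolate S. cerevisiae YJM 789 seeded 1000 cells per well; test concentration not given here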; conditions: S. cerevisiae YJM789 growth, higher = more signal, called active from +8 up or from −8 down
[3] = fission yeast growth modulation, primary screen, strain 972, OD600, 24 h, no modulator (AID 1090);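 further: basal condition with compound alone and no growth modifier present; test concentration not given here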; conditions: S. pombe 972 growth, higher = more signal, called active from +8 up or from −8 down
[4] = S. cerevisiae growth modulation with rapamycin, primary screen, strain BY4716, OD600, 96 h (AID 1091); conditions: higher = more signal, called active from +8 up or from −8 down; further: test concentration not given here
[5] = molecular target: Torsin-1A-interacting protein 2 (Homo sapiens) (UniProt Q8NFQ8); test: LULL1 binders on small-molecule microarray, primary screen, cell lysate, human LULL1 lysate, 635/667 nm fluorescence (AID 1092); conditions: hLULL1 lysate binding, 635 nm fluorescence, higher = more signal;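 further: probe is lysate of COS7 cells overexpressing human LULL1; score merges per-feature 667 nm fluorescence with signal-to-noise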
Torsin-1A-interacting protein 2 (Homo sapiens), sequence (Q8NFQ8 whole entry, looked up): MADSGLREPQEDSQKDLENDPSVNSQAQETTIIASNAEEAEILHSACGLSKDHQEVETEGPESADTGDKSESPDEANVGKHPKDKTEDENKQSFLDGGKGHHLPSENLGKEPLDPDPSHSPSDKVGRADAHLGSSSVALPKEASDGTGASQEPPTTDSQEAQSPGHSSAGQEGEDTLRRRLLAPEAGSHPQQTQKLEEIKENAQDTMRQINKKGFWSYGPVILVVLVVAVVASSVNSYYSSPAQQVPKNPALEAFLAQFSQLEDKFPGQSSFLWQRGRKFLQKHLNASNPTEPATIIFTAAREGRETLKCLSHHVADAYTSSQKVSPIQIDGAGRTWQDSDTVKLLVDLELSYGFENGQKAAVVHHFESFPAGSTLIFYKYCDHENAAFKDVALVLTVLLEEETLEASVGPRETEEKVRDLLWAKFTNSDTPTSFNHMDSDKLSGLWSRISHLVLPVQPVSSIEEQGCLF

[6] = E. coli growth modulation, two-sided OD650, primary screen, E. coli filamentation project, strain DRC41, 24 h (AID 1093); conditions: OD650, 24 h, higher = more signal, called active from +8 up or from −8 down;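 further: MC1000 strain lacking acrAB efflux and sulA so SOS filamentation is blocked; test concentration not given here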
[7] = small-molecule microarray binders of probe aLefty2, primary screen, biochemical, biotinylated probe, 635/667 nm fluorescence (AID 1094); conditions: higher = more signal;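 further: score merges spot fluorescence near 667 nm with spot signal-to-noise ratio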
[8] = test system: Noggin (protein binding on small-molecule microarray); test: Noggin binders on small-molecule microarray, primary screen, biochemical, 635/667 nm fluorescence (AID 1095); conditions: 635 nm fluorescence, higher = more signal;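 further: score merges 667 nm feature fluorescence with signal to noise over triplicate slides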
[9] = molecular target: Neurogenic locus notch homolog protein 3 (Homo sapiens) (UniProt Q9UM47); test: NOTCH3 binders on small-molecule microarray, primary screen, biochemical, 635/667 nm fluorescence (AID 1096); conditions: NOTCH3 binding, 635 nm fluorescence, higher = more signal
Neurogenic locus notch homolog protein 3 (Homo sapiens), sequence (Q9UM47 whole entry, looked up): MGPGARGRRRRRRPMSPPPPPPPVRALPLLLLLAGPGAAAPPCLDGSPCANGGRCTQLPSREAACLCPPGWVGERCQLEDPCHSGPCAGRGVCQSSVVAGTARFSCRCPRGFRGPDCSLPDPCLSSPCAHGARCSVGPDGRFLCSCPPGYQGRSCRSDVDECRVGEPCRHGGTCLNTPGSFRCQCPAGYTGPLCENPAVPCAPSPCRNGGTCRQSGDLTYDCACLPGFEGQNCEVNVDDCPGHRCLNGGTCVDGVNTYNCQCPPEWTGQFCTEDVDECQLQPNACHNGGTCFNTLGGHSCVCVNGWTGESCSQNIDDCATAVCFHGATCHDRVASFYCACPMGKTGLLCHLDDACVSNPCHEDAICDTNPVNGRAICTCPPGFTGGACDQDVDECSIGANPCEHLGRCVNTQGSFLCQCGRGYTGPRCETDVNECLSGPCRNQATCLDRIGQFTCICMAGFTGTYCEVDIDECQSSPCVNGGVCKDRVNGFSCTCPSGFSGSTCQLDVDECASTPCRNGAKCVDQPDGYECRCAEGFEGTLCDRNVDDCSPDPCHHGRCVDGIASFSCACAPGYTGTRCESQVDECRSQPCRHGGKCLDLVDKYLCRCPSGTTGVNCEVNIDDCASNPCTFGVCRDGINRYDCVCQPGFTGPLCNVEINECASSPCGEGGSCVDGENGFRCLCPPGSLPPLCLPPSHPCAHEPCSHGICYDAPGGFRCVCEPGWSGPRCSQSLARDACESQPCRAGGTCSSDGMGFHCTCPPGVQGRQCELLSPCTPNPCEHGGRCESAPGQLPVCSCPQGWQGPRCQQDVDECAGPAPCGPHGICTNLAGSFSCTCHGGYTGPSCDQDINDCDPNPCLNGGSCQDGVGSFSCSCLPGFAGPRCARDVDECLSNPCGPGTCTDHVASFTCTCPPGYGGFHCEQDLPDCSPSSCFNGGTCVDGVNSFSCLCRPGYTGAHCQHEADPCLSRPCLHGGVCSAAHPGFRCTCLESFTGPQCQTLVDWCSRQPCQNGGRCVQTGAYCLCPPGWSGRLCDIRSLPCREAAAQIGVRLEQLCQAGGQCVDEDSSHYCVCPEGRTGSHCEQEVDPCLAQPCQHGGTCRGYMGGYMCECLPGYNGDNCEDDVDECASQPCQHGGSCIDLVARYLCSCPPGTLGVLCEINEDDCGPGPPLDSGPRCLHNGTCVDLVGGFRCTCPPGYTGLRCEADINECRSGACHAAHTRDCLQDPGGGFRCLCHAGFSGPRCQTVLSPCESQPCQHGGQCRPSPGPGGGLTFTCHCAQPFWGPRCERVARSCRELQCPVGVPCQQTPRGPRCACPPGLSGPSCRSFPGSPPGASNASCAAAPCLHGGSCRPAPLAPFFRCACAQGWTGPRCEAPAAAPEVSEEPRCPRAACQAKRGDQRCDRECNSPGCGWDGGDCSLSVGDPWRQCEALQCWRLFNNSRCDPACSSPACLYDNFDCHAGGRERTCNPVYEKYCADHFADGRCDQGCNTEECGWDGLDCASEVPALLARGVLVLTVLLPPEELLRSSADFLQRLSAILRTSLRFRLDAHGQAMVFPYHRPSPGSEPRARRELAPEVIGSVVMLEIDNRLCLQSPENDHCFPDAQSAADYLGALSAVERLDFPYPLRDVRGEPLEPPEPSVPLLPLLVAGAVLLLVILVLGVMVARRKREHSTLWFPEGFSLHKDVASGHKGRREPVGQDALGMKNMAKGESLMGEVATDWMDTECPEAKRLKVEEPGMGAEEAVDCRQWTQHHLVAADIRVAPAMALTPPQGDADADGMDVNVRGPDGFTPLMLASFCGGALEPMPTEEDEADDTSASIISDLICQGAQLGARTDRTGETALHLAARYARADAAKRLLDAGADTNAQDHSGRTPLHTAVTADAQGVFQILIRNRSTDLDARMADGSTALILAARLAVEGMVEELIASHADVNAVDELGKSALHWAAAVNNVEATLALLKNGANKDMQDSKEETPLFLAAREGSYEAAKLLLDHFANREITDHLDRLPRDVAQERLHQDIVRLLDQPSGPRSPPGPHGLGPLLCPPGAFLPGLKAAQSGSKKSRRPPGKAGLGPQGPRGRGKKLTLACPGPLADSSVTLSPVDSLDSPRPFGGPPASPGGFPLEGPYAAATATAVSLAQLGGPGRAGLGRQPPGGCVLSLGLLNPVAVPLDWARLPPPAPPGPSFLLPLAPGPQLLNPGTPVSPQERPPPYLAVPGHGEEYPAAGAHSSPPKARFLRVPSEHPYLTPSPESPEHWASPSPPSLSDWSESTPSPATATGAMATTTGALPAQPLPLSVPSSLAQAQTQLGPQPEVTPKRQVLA

[10] = small-molecule microarray binders of probe aEGFR, primary screen, biochemical, biotinylated probe, 635/667 nm fluorescence (AID 1097); conditions: higher = more signal;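 further: probe is a biotinylated anti-EGFR antibody binding compounds printed on slides; score combines fluorescence near 667 nm and signal to noise of each spot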
[11] = test system: Plasmodium falciparum Sir2 (PF13_0152, Sir2A); test: pfSir2 binders on small-molecule microarrays, primary screen, biochemical, small-molecule microarray, 635 nm fluorescence (AID 1098); conditions: small-molecule microarray binding, fluorescence 635 nm; higher = more signal;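 further: score merges spot fluorescence intensity with its signal-to-noise ratio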
[12] = small-molecule microarray binders of probe aDKK1, primary screen, biochemical, biotinylated probe, 635/667 nm fluorescence (AID 1099); conditions: higher = more signal;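 further: score merges 667nm spot fluorescence with signal to noise across triplicate slides; reference of the scale not given here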
[13] = small-molecule microarray binders of probe aCHRDL2, primary screen, biochemical, biotinylated probe, 635/667 nm fluorescence (AID 1100); conditions: higher = more signal
[14] = splicing luciferase reporter signal modulators, primary screen, spliceosome inhibition project, cell-based, HEK293, splice +/- reporter (AID 1101); conditions: luminescence, 24 h, higher = more signal, called active from +8 up or from −8 down;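 further: HEK293 cells carrying a splicing-competent luciferase reporter gene; test concentration not given here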
[15] = molecular target: Fibroblast growth factor 10 (Homo sapiens) (UniProt O15520); test: FGF10 binders on small-molecule microarrays, primary screen, biochemical, small-molecule microarray, 635 nm fluorescence (AID 1102); conditions: FGF10 binding, fluorescence 635 nm, higher = more signal
Fibroblast growth factor 10 (Homo sapiens), sequence (O15520 whole entry, looked up): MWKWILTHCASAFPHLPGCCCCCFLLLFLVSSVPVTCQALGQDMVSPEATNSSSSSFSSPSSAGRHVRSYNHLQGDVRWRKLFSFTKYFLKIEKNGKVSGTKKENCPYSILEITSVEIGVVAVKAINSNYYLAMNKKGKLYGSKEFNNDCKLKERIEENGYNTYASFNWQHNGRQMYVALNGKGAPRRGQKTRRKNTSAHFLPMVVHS

[16] = test system: glycogen synthase kinase-3 (GSK3A per assay name; protocol says GSK3B); test: GSK3 binders on small-molecule microarrays, primary screen, biochemical, small-molecule microarray, 635 nm fluorescence, GSK3A (AID 1103); conditions: small-molecule microarray binding, fluorescence 635 nm; higher = more signal; further: the record names both GSK3A and GSK3B
[17] = molecular target: Epidermal growth factor receptor (Homo sapiens) (UniProt P00533); test: EGFR binders on small-molecule microarrays, primary screen, biochemical, small-molecule microarray, 635 nm fluorescence (AID 1104); conditions: EGFR binding, higher = more signal;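 further: score merges 667 nm emission intensity with spot signal to noise over triplicate slides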
Epidermal growth factor receptor (Homo sapiens), sequence (P00533 whole entry, looked up): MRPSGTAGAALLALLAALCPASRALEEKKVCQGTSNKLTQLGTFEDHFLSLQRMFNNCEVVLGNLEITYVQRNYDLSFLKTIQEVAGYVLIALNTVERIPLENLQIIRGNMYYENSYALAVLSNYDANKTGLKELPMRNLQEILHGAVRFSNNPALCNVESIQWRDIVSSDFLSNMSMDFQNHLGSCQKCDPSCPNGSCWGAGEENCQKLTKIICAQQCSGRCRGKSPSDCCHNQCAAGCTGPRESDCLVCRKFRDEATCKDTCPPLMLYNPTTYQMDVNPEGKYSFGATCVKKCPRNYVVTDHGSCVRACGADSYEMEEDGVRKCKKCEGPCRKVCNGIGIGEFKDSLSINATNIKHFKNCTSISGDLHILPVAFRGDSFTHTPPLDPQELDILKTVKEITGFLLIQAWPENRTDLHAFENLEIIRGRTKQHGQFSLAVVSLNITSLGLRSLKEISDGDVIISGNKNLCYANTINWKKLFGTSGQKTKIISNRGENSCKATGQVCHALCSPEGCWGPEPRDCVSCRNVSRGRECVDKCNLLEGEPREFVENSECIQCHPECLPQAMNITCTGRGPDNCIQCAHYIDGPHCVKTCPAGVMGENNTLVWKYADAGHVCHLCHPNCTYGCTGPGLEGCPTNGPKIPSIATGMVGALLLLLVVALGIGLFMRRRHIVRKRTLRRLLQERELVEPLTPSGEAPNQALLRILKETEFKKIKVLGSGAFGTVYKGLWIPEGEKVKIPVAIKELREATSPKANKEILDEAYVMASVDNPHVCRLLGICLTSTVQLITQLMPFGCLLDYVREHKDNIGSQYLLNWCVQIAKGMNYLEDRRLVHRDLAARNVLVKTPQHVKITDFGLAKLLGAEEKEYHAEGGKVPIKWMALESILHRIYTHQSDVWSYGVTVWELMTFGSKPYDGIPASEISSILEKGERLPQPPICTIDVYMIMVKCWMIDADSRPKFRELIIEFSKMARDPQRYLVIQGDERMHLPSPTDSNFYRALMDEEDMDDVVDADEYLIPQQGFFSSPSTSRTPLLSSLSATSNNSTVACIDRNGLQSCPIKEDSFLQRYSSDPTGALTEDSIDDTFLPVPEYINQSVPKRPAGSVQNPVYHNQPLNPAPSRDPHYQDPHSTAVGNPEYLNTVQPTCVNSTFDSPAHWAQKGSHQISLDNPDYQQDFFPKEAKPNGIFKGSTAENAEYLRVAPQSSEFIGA

[18] = molecular target: Follistatin-related protein 3 (Homo sapiens) (UniProt O95633); test: FSTL3 binders on small-molecule microarrays, primary screen, biochemical, small-molecule microarray, 635 nm fluorescence (AID 1105); conditions: FSTL3 binding, higher = more signal;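 further: score merges emission near 667 nm and signal to noise per printed spot across three slides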
Follistatin-related protein 3 (Homo sapiens), sequence (O95633 whole entry, looked up): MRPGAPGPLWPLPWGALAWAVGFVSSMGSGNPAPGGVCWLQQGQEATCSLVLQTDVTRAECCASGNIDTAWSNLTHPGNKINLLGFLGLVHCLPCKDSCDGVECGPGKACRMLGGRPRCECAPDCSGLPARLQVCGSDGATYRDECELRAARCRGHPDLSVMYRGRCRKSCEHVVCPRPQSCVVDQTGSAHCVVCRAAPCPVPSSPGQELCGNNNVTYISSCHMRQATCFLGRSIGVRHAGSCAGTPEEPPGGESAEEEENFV

[19] = molecular target: Dickkopf-related protein 1 (Homo sapiens) (UniProt O94907); test: DKK1 binders on small-molecule microarrays, primary screen, biochemical, small-molecule microarray, 635 nm fluorescence scan (AID 1106); conditions: DKK1 binding, higher = more signal;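 further: score merges emission near 667 nm with signal to noise over three replicate slides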
Dickkopf-related protein 1 (Homo sapiens), sequence (O94907 whole entry, looked up): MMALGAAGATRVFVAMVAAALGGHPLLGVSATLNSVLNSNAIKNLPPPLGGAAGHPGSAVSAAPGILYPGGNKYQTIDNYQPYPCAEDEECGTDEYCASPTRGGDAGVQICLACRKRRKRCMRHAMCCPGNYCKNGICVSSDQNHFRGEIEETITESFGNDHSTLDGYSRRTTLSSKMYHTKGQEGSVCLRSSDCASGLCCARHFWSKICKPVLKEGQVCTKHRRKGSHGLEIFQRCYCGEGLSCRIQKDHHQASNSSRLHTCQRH

[20] = test system: Inhibin beta A chain (activin A); test: INHBA (activin A) binders on microarrays, primary screen, biochemical, small-molecule microarray, 635 nm fluorescence scan (AID 1107); conditions: small-molecule microarray binding, higher = more signal;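 further: mouse activin A protein probed at 4.33 µg/mL on printed slides; score merges bound-protein fluorescence near 667 nm with spot signal-to-noise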

Row | Compound | composite z-score [1] | z-score [2] | z-score [3] | z-score [4] | composite z-score [5] | z-score [6] | composite z-score [7] | composite z-score [8] | composite z-score [9] | composite z-score [10] | composite z-score [11] | composite z-score [12] | composite z-score [13] | z-score [14] | composite z-score [15] | composite z-score [16] | composite z-score [17] | composite z-score [18] | composite z-score [19] | composite z-score [20]
1 | CCC(CC)C(O)C1C=CC2C(=O)N(c3ccccc3)C(=O)C2N1Nc1ccccc1 (stereo not given) | 1.49 | 0.296 (inactive) | -0.914 (inactive) | 0.204 (inactive) | 3.53 | 0.272 (inactive) | 0.503 | 0.403 | 1.07 | 0.228 | 1.52 | 1.29 | 1.15 | -0.326 (inactive) | 0.988 | 1.21 | 0.452 | 1.38 | 0.0269 | 0.555
2 | COc1ccc([Si](C)(C)[C@@H]2[C@@H](CCn3cc(CCO)nn3)O[C@]3(C(=O)N(Cc4cccc(N5C(=O)c6cccc7cccc5c67)c4)c4ccccc43)[C@H]2C)cc1 | 1.55 | 1.29 (inactive) | 1.56 (inactive) | 20.9 (active) | 1.76 | 1.17 (inactive) | -0.0956 | 1.14 | 0.903 | -0.125 | 0.686 | -0.212 | -0.197 | -1.23 (inactive) | 0.648 | 0.433 | 0.0345 | 0.922 | 0.135 | 0.546
3 | COC(=O)c1c2oc(c1C(=O)OC)C(=O)N[C@@H](C(C)C)Cn1cc(nn1)C1(CCCCC1)NC(=O)N[C@H](CO)CC2 | 0.523 | -0.301 (inactive) | -0.772 (inactive) | -0.538 (inactive) | 1.41 | 1.29 (inactive) | -0.116 | 1.59 | 0.171 | -0.163 | 1.68 | -0.324 | -0.288 | 0.343 (inactive) | 0.408 | 0.0356 | -0.375 | -0.0824 | 0.145 | -0.462
